# Assay results reported in the supplement of paper PMC7366291.
# Structures can show the parent of a compound that is named as a salt. ± gives the standard deviation.
# Test system: Danio rerio Tg(wt1b:EGFP) embryo, pronephros
# Test: glomerular separation, fold change vs DMSO control; higher = glomeruli further apart (abnormal)
# Conditions: 25 µM; exposure: 24-48 hpf
# Outline: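 In HEPES-buffered E3 with 0.003% PTU and 0.5% DMSO, dechorionated Tg(wt1b:EGFP) zebrafish embryos were exposed to 25 μM compound from 24 to 48 hpf at 28.5°C. Pronephroi were then imaged dorsally at 470 nm in 10 z-slices, in 96-well plates filled with agarose. On maximum projections, a Fiji macro turned 16 manually placed reference points into distances and angles, and values more than 2 SD from the feature mean were excluded. Features are fold changes relative to the mean of DMSO-treated embryos from the same day.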
row,SMILES,glomerular separation
1,CCCCNc1c(C(=O)OCC)c(C)nc2c1cnn2CC [Tracazolate hydrochloride],1.18 ± 0.63
2,CCCCNc1ccc(C(=O)OCCN(C)C)cc1,1.01 ± 0.33
3,CN(C)CCC(c1ccc(Cl)cc1)c1ccccn1 (stereo not drawn) [Chlorpheniramine maleate],1.56 ± 0.77
4,CCCCc1cc2ccccc2c(OCCN(C)C)n1 [Dimethisoquin hydrochloride],0.777 ± 0.2
5,CC1(C)O[C@@H]2[C@@H](CO[C@@]3(COS(N)(=O)=O)OC(C)(C)O[C@@H]23)O1 [Topiramate],1.18 ± 0.51
6,Clc1ccc(Cn2c(CN3CCCC3)nc3ccccc32)cc1 [Clemizole hydrochloride],1.13 ± 0.35
7,Cn1c(NCCN(CCO)CCCc2ccc([N+](=O)[O-])cc2)cc(=O)n(C)c1=O [Nifekalant],0.925 ± 0.31
8,C#C[C@]1(OC(C)=O)CC[C@H]2[C@@H]3CCC4=CC(=NO)CC[C@@H]4[C@H]3CC[C@@]21CC (mixture of isomers) [Norgestimate],2.81 ± 1.2
9,O=C(CCNNC(=O)c1ccncc1)NCc1ccccc1 [Nialamide],1.06 ± 0.4
10,O=C(O)CNC(=O)C(CS)Cc1ccccc1 (stereo not drawn) [Thiorphan],0.84 ± 0.35
11,COc1cc([C@@H]2c3cc4c(cc3[C@@H](O[C@@H]3O[C@@H]5CO[C@@H](C)O[C@H]5[C@H](O)[C@H]3O)[C@H]3COC(=O)[C@H]23)OCO4)cc(OC)c1O [Etoposide],0.917 ± 0.24
12,CCCN(CCC)CCc1cccc2c1CC(=O)N2 [Ropinirole hydrochloride],1.34 ± 0.63
13,CCn1cc(C(=O)O)c(=O)c2cc(F)c(N3CCNC(C)C3)c(F)c21 (stereo not drawn) [Lomefloxacin hydrochloride],1.54 ± 1.1
